Compound activity (PubChem)
FXIa single inh = inhibitors of human coagulation factor XIa; P03951; purified human FXIa, fluorogenic AMC substrate cleavage; inhibition, % at 10 µM; actives 0.3% (n = 33,000);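 active = inhibition above 40% in the primary screen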;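 note: 0% = enzyme without compound and 100% = blank wells lacking enzyme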
Target sequence (P03951 19-387 limits assumed): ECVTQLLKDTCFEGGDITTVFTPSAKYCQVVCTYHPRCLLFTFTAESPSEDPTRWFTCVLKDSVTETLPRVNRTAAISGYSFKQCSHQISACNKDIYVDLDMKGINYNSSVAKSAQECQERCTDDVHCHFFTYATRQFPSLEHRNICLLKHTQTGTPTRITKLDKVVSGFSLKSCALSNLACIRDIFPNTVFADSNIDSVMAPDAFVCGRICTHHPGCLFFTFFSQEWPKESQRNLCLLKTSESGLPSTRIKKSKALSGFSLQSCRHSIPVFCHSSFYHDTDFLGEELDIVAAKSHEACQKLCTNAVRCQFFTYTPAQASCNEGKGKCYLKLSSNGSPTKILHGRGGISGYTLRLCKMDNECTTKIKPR
Target sequence (P03951 388-625 limits assumed): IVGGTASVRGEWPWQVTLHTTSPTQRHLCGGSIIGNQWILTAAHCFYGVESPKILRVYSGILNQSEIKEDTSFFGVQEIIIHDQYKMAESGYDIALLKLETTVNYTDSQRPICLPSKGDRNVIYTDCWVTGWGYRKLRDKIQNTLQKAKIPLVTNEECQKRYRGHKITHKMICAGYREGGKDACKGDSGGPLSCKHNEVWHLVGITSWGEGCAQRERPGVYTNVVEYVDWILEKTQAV
FXIIa inh = blocks human coagulation factor XIIa activity. purified human FXIIa, AMC substrate fluorescence, 2 h. inhibition, % at 10 µM. AID 701. P00748. actives 0.2% (n = 33,000); in the data active = inhibition above about 30%;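 note: 0% = enzyme with vehicle only and 100% = no enzyme blank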
The depositor's hits bear a star. Hits are enriched below; roughly 0.33% of the tested compounds scored in any of these assays.

SMILES	FXIa single inh	FXIIa inh
CCn1cc(C(=O)N2CCCc3ccccc32)c2cc(OC)c(OC)cc2c1=O	-2	-9
FC(F)(F)c1cnc(Oc2ccccc2-c2nnco2)c(Cl)c1	-4	7
O=C(NC1(C(F)(F)F)C(=O)Nc2c1c(=O)[nH]c(=O)n2-c1ccccc1)c1ccncc1 (stereo not given)	1	10
CCCCN(C)C/C(O)=C(\C#N)c1nc(-c2ccccc2)cs1	-5	1
Cn1nnnc1SCC(=O)N(C1CCCCC1)C1CCCCC1	106*	-14
Cn1c(SC/C=C/c2ccccc2)nnc1-c1ccco1	-5	0
CCOc1cc(S(=O)(=O)N(Cc2ccccc2)Cc2ccccc2)c(OCC)cc1-n1cnnn1	45*	2
O=S(=O)(NC12CC3CC(CC(C3)C1)C2)c1ccc(F)cc1	1	5
COc1ccc2c(=O)cc(-c3ccccc3)n(C)c2c1	105*	-13
O=C(O)C1C2C=CC(C3CC23)C1C(=O)N1CCc2ccccc21 (stereo not given)	6	3
Cc1c(NC(=O)c2cc3ccccc3o2)c(=O)n(-c2ccccc2)n1C	57*	7
O=C(c1ccc2c(c1)OCO2)N1CCN(c2ccc(F)cc2)CC1	4	33*
CCc1ccc(CC2S/C(=C(\C#N)C(C)=O)NC2=O)cc1 (stereo not given)	49*	7
COC(CNc1cc(=O)oc2ccccc12)OC	20	-6
O=C(COc1ccc(Br)cc1)N1CCC(c2ccccc2)C1 (stereo not given)	-10	5
COc1ccc2c(c1)c1ccccc1n2C	1	5
COCC(C)OC(=O)c1c(N)n(CC(C)C)c2nc3ccccc3nc12 (stereo not given)	1	-28
Cc1ccc2nc(NC(=O)CCn3c(=O)sc4ccccc43)sc2c1	2	4
CCCC(C)NC(=O)c1ccc(C2SCC(=O)N2Cc2ccco2)cc1 (stereo not given)	-2	5
Cc1cc[n+](-c2nc([O-])n(-c3ccccc3)c2C=O)cc1	-4	1
